Screens as filed in PubChem.
Hits are enriched below; roughly 1.3% of the tested compounds scored in any of these assays.
NPR1 activator: GC-A (human) enzyme activation | activation, % at 10 µM | HEK293 GC-A cells, cGMP TR-FRET, EC30 ANP; 0% at EC30 ANP, 100% saturating ANP | P16066 | 370,000 tested, 0.14% active; in the data active means activation above about 40%
ADAM17 inh: inhibitors of human ADAM17; P78536; recombinant ADAM17, EDANS/DABCYL FRET peptide cleavage; inhibition, % at 6.95 µM; 370,000 tested, 0.83% active;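 active means inhibition above the mean of compounds lying between control limits plus 3 SD, set per campaign, cut at about 8.5% in these data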
ADAM10 inh: ADAM10 inhibition, QFRET primary screen. recombinant ADAM10, EDANS/DABCYL FRET peptide cleavage, 3 h. inhibition, % at 7 µM. 370,000 tested, 0.62% active. AID 720582;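 active means inhibition above a per-campaign cutoff equal to the mean of compounds falling between control-based bounds plus 3 SD, cut at about 20% in these data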
Target sequence (O14672 214-748 limits assumed): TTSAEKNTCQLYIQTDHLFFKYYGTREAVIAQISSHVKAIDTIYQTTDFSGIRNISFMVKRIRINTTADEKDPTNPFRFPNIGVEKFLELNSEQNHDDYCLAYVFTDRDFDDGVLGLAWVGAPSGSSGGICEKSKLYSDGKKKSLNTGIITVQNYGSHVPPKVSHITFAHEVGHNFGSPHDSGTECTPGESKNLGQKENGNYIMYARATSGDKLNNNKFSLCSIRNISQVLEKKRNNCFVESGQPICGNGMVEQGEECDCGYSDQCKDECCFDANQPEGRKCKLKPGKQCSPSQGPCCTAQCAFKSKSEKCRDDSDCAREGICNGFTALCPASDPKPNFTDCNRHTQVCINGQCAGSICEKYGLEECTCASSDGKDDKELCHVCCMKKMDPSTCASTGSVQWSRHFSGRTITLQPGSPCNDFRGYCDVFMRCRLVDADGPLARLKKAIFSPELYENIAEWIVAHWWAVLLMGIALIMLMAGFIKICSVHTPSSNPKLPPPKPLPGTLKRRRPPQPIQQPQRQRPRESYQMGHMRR
NPR2 activator: GC-B (human) receptor activation | P20594 | HEK293-GC-B cells, CNP EC30, cGMP TR-FRET; 0% at EC30 CNP, 100% saturating CNP | activation, % at 10 µM | 370,000 tested, 0.11% active;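 active means activation at 10 µM reaching about 35% in either raw or pattern-adjusted values, limit read from the data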
ADAM10 ctr: inhibits human ADAM10 in ADAM17 exosite counter-screen | 2,900 tested, 47% active | AID 743256 | inhibition, % at 6.95 µM | shares compounds with ADAM17 inh | recombinant ADAM10, EDANS/DABCYL FRET peptide cleavage, 3 h;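 active means mean inhibition over the triplicate runs exceeds the activity threshold set in the earlier primary screen, cut at about 20% in these data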
ADAM17 confirm: confirmation of inhibitors of human ADAM17. shares compounds with ADAM17 inh. recombinant ADAM17, EDANS/DABCYL QFRET peptide cleavage. inhibition, % at 6.95 µM. 2,900 tested, 65% active. AID 743257;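 active means mean inhibition across replicates above the hit cutoff set in the primary screen, cut at about 8.5% in these data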
Numbers stand for hits; 0 = inactive; - = no result shown.

SMILES	NPR1 activator	ADAM17 inh	ADAM10 inh	NPR2 activator	ADAM10 ctr	ADAM17 confirm
CCOc1cc(N2CCOCC2)c(OCC)cc1NC(=O)CN1C(=O)NC2(CCc3ccccc32)C1=O (centres undefined)	0	8.8	0	0	0	0
CN(Cc1ccccc1)C(=O)c1[nH]cnc1C(=O)NCc1ccc(CNC(=O)OC(C)(C)C)cc1	0	0	0	0	-	-
Cc1ccc(NC(=O)c2cc(S(=O)(=O)NCCC3=CCCCC3)ccc2F)cc1	0	14.1	22.9	0	34.4	18.1
O=C1CC(c2ccco2)CC(O)=C1C=Nc1cc(Cl)ccc1O (centres undefined)	0	11.4	0	0	0	0
COc1ccc2c(c1)CN1CN(Cc3ccc(F)cc3)S(=O)(=O)CC21 (centres undefined)	0	0	0	0	-	-
Cc1nnsc1NC(=O)OCc1ccc(Cl)cc1Cl	0	10.3	0	0	0	0
Cc1occc1C(=O)NNC(=O)COc1ccc(Br)cc1Br	0	8.8	0	0	0	0
COc1ccc(C(NC(=O)C2CCN(CCCOc3ccccc3)CC2)c2cccs2)cc1 (centres undefined)	0	0	0	0	-	-
COc1ccnc2c1c(=O)n(Cc1ccc(F)cc1)c(=O)n2C	0	0	0	0	-	-
Cc1ccccc1OCC(=O)Nc1ccc(C)c(S(=O)(=O)N2CCCCCC2)c1	0	8.7	0	0	26.5	12.6
O=C(CSC1CC(=O)N(CCc2ccccc2)C1=O)Nc1ccc(Br)cc1 (centres undefined)	0	9.3	0	0	0	0
CC(=O)c1ccc(N2CCN(S(=O)(=O)c3c(C(=O)N4CCCC4)c(C)n(C)c3C)CC2)cc1	0	0	0	0	-	-
CCCN1C/C(=C/c2ccc3c(c2)OCO3)C(=O)/C(=C/c2ccc3c(c2)OCO3)C1	0	10	0	0	0	28
Fc1ccc(C(CCNCc2cccs2)c2ccco2)cc1 (centres undefined)	0	0	0	0	-	-
CC1CCCC(C)N1C(=O)COC(=O)c1cc(-c2cccs2)nn1-c1ccccc1 (centres undefined)	0	0	0	0	-	-
Clc1ccc(CN2CCN(c3ncc(Cc4ccccc4)cn3)CC2)cc1	0	0	0	0	-	-
Cc1ccc(-c2cc(C(=O)NN=Cc3cccc(OCc4ccccc4)c3)[nH]n2)cc1C	0	11.4	0	0	0	12.1
O=C(COc1cccc(Oc2ccccc2)c1)Nc1ccc(SC(F)F)cc1	0	10.2	0	0	31.7	18.0
COc1ccc(CCN(Cc2ccccn2)C(=S)Nc2ccccc2Cl)cc1OC	0	8.7	0	0	0	0
O=C(COC(=O)c1ccccc1Cl)Nc1cccc(S(=O)(=O)N2CCCCC2)c1	0	0	0	0	-	-
Cc1ccc(NC(=S)N/N=C/c2ccc([N+](=O)[O-])s2)cc1	0	10.7	0	0	32.5	18.8
COc1ccccc1OCCNC(=O)CN1C(=O)NC2(CCCC2)C1=O	0	9.3	0	0	0	0
CC(C)N=c1scc(-c2cccs2)n1/N=C/c1ccc(O)c(O)c1O	0	9.3	0	0	0	11.7
Cc1ccc(C)c(S(=O)(=O)Nc2ccc(C(=O)NCCCN(C)C)cc2)c1	0	0	0	0	-	-
CN(C)S(=O)(=O)c1ccc(Cl)c(NC(=O)COC(=O)CCC2CCCCC2)c1	0	12.0	0	0	31.8	16.8
SMILES	NPR1 activator	ADAM17 inh	ADAM10 inh	NPR2 activator	ADAM10 ctr	ADAM17 confirm
CC(=O)Nc1ccc(OCC(=O)c2ccc(C)cc2C)cc1	0	9.6	0	0	0	0
O=C(COC(=O)[C@H](Cc1c[nH]c2ccccc12)NC(=O)c1cccs1)NCc1ccccc1	0	0	0	0	-	-
O=C1NCCN/C1=C\C(=O)c1ccc(F)cc1	0	0	0	0	-	-
Cc1ccc(CNC(=O)C(=O)NCC2OCCCN2S(=O)(=O)c2cccs2)cc1 (centres undefined)	0	10.5	0	0	0	0
Cc1ccc(C2(CCNS(=O)(=O)c3ccc(C)cc3)CCOC(C(C)C)C2)cc1 (centres undefined)	0	10.5	0	0	28.5	15.9
COC(=O)c1[nH]c2ccccc2c1Sc1ccccc1	0	0	0	0	-	-
CCOc1ccc(N(CC(=O)NC2CCCCC2)C(=O)CCC(=O)Nc2ccccn2)cc1	0	0	0	0	-	-
COc1ccc(-n2c(SCC(=O)Nc3ccc(OCc4ccccc4)cc3)nnc2-c2ccc(C)cc2)cc1	0	0	0	0	-	-
CNC(=O)c1[nH]cnc1C(=O)N[C@@H](Cc1ccccc1)C(=O)OC(C)(C)C	0	0	0	0	-	-
CCC/C=C/c1ccc(CN2C(C(C)C)C(=O)N(Cc3cn(CCC4OCCO4)nn3)CCS2(=O)=O)cc1 (centres undefined)	0	11	0	0	30	17
Cc1cc(C(=O)C(C(c2ccccc2)N2CCOCC2)N2CCOCC2)ccc1Cl (centres undefined)	0	0	0	0	-	-
CC(C)c1cccc(-c2csc(C(O)c3ccc(F)c(F)c3)n2)c1 (centres undefined)	0	11.4	0	0	23.8	14.9
CC(NC(=S)NC(=O)c1cccs1)c1ccccc1 (centres undefined)	0	0	0	0	-	-
Cc1ccc(C(=O)c2ccccc2C(=O)OCC(=O)Nc2ccc(SC(F)F)cc2)cc1	0	12.6	0	0	34.9	17.6
NC(=O)CC[C@H](NC(=O)c1ccc(F)cc1)C(=O)OCC(=O)NCc1ccc(F)cc1	0	10.1	0	0	0	0
COC(=O)[C@@H]1C[C@@]2(c3ccccc3)c3ccccc3N(S(=O)(=O)c3ccccc3)[C@H]2N1C(=O)CNC1CCCCC1	0	0	0	0	-	-
CC(=O)OCC(=O)C1(O)CCC2C3CCC4CC(O)CCC4(C)C3C(=O)CC21C (centres undefined)	0	0	0	0	-	-
CCN(CC)S(=O)(=O)c1ccc(C(=O)NCCOC(=O)c2ccc(F)cc2F)cc1	0	0	0	0	-	-
O=S1(=O)CCN(Cc2ccc(Cl)c(Cl)c2)CC1	0	0	0	0	-	-
O=C(NCC1CC1)c1cc2c(c(-c3cccc(-c4ccccc4F)c3)n1)[C@H](CCO)N(C(=O)CC1CC1)C2	0	0	0	0	-	-
CCN1/C(=C\C=C(C(C)=O)C(C)=O)Sc2ccccc21	0	10.1	0	0	0	9.1
